SMILES strings stand for the structures. Calls of active or inactive are those of the source.

In assay [1] the test system is PRMT1 (protein arginine N-methyltransferase 1). Description: PRMT1 binders on small-molecule microarrays, primary screen, biochemical, small-molecule microarray, 635 nm fluorescence (AID 1088).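 Note: binding of Prmt1 protein to compounds spotted on small-molecule microarray slides.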 The following applies: small-molecule microarray binding, higher = more signal.
The nature of assay [2]: yeast growth modulation, basal conditions, primary screen, YJM789 clinical isolate, OD600, 24 h (AID 1089).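 Note: growth of clinical yeast isolate S. cerevisiae YJM 789 seeded 1000 cells per well; test concentration not given here.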 The following applies: S. cerevisiae YJM789 growth, higher = more signal, called active from +8 up or from −8 down.
Assay [3] in a line: fission yeast growth modulation, primary screen, strain 972, OD600, 24 h, no modulator (AID 1090).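 Note: basal condition with compound alone and no growth modifier present; test concentration not given here.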 The conditions noted are these: S. pombe 972 growth, higher = more signal, called active from +8 up or from −8 down.
Assay [4] can be described thus: S. cerevisiae growth modulation with rapamycin, primary screen, strain BY4716, OD600, 96 h (AID 1091). Note: test concentration not given here. The following applies: higher = more signal, called active from +8 up or from −8 down.
The target in assay [5] is Torsin-1A-interacting protein 2 (Homo sapiens) (UniProt Q8NFQ8). Description: LULL1 binders on small-molecule microarray, primary screen, cell lysate, human LULL1 lysate, 635/667 nm fluorescence (AID 1092).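 Note: probe is lysate of COS7 cells overexpressing human LULL1; score merges per-feature 667 nm fluorescence with signal-to-noise.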 The conditions noted are these: hLULL1 lysate binding, 635 nm fluorescence, higher = more signal.
Chain of Torsin-1A-interacting protein 2 (Homo sapiens) (Q8NFQ8 whole entry, looked up): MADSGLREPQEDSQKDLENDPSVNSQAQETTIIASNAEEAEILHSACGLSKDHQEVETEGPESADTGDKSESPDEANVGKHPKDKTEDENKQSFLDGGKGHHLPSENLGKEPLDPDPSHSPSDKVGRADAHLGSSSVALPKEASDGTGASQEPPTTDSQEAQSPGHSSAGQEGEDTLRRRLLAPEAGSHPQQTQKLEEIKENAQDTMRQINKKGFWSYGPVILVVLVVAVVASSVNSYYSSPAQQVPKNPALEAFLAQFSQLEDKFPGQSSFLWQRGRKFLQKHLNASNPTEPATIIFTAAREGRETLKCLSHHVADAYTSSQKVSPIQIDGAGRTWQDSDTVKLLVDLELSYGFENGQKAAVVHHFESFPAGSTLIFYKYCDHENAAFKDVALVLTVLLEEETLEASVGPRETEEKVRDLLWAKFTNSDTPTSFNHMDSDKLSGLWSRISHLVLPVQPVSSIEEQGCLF
Assay [6] can be described thus: E. coli growth modulation, two-sided OD650, primary screen, E. coli filamentation project, strain DRC41, 24 h (AID 1093).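 Note: MC1000 strain lacking acrAB efflux and sulA so SOS filamentation is blocked; test concentration not given here.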 The following applies: OD650, 24 h, higher = more signal, called active from +8 up or from −8 down.
Assay [7] in a line: small-molecule microarray binders of probe aLefty2, primary screen, biochemical, biotinylated probe, 635/667 nm fluorescence (AID 1094).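 Note: score merges spot fluorescence near 667 nm with spot signal-to-noise ratio.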 The following applies: higher = more signal.
Assay [8] deals with Noggin (protein binding on small-molecule microarray). Description: Noggin binders on small-molecule microarray, primary screen, biochemical, 635/667 nm fluorescence (AID 1095).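 Note: score merges 667 nm feature fluorescence with signal to noise over triplicate slides.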 The following applies: 635 nm fluorescence, higher = more signal.
Assay [9] deals with Neurogenic locus notch homolog protein 3 (Homo sapiens) (UniProt Q9UM47). Description: NOTCH3 binders on small-molecule microarray, primary screen, biochemical, 635/667 nm fluorescence (AID 1096). The conditions noted are these: NOTCH3 binding, 635 nm fluorescence, higher = more signal.
Chain of Neurogenic locus notch homolog protein 3 (Homo sapiens) (Q9UM47 whole entry, looked up): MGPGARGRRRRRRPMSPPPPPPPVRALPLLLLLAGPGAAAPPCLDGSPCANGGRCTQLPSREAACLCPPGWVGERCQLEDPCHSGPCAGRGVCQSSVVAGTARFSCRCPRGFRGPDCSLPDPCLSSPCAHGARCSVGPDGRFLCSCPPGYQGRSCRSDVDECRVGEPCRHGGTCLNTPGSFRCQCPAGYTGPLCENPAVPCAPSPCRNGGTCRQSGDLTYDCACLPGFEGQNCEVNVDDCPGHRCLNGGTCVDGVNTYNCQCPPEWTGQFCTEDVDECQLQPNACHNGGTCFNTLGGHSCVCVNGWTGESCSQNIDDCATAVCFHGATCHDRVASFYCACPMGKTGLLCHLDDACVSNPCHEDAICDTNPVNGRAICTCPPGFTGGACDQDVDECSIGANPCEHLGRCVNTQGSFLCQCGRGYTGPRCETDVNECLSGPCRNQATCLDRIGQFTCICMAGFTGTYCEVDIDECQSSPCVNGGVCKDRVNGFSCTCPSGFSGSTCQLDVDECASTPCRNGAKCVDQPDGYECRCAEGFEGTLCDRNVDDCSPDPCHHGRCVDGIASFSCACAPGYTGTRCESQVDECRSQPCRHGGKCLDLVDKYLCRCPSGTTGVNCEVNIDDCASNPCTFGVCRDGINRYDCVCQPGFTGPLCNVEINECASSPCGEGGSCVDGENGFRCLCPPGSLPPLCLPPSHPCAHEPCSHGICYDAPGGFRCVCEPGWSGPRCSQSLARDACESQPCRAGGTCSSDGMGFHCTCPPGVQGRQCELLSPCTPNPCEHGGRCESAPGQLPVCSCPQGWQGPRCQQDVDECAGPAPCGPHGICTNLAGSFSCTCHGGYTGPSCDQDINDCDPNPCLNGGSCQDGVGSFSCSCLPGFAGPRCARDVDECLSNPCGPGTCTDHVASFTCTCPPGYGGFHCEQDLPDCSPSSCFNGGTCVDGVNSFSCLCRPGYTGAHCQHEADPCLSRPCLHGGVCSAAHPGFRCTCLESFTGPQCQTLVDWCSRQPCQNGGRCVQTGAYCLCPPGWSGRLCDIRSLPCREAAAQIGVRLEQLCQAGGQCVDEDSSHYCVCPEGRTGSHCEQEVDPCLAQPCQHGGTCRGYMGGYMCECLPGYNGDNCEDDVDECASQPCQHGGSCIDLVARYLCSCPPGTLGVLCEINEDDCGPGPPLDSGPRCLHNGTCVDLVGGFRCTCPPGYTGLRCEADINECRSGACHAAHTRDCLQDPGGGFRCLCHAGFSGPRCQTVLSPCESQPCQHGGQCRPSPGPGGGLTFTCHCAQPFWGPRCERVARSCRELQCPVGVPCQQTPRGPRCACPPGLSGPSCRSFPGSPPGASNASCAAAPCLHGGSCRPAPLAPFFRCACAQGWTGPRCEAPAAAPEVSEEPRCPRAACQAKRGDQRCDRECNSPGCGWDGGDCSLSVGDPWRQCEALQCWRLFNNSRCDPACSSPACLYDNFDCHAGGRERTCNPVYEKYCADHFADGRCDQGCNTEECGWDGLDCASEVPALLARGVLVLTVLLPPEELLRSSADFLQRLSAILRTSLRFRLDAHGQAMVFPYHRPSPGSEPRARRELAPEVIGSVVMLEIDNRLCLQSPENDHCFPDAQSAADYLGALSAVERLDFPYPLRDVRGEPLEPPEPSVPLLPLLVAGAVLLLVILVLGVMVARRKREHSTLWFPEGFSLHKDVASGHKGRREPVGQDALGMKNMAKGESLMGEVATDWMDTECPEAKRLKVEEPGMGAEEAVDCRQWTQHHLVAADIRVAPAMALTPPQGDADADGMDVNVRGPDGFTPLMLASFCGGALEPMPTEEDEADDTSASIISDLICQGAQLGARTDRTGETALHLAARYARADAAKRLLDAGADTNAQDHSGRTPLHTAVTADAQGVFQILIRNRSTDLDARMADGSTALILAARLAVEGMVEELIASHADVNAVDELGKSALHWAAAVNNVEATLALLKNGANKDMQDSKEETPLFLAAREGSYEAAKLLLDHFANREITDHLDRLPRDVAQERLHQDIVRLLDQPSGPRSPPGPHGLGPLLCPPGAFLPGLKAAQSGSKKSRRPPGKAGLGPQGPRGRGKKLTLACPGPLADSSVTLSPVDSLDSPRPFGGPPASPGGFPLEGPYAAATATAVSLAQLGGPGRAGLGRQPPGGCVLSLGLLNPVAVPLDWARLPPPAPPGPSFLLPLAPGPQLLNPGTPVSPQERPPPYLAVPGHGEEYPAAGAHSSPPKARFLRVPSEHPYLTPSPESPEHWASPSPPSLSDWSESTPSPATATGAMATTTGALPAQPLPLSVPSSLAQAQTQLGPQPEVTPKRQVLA
A short description of assay [10]: small-molecule microarray binders of probe aEGFR, primary screen, biochemical, biotinylated probe, 635/667 nm fluorescence (AID 1097).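 Note: probe is a biotinylated anti-EGFR antibody binding compounds printed on slides; score combines fluorescence near 667 nm and signal to noise of each spot.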 The following applies: higher = more signal.
The test system of assay [11] is Plasmodium falciparum Sir2 (PF13_0152, Sir2A). Description: pfSir2 binders on small-molecule microarrays, primary screen, biochemical, small-molecule microarray, 635 nm fluorescence (AID 1098).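 Note: score merges spot fluorescence intensity with its signal-to-noise ratio.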 The following applies: small-molecule microarray binding, fluorescence 635 nm; higher = more signal.
Assay [12] can be described thus: small-molecule microarray binders of probe aDKK1, primary screen, biochemical, biotinylated probe, 635/667 nm fluorescence (AID 1099).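 Note: score merges 667nm spot fluorescence with signal to noise across triplicate slides; reference of the scale not given here.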 The conditions noted are these: higher = more signal.
A short description of assay [13]: small-molecule microarray binders of probe aCHRDL2, primary screen, biochemical, biotinylated probe, 635/667 nm fluorescence (AID 1100). The following applies: higher = more signal.
Assay [14] in a line: splicing luciferase reporter signal modulators, primary screen, spliceosome inhibition project, cell-based, HEK293, splice +/- reporter (AID 1101).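 Note: HEK293 cells carrying a splicing-competent luciferase reporter gene; test concentration not given here.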 The following applies: luminescence, 24 h, higher = more signal, called active from +8 up or from −8 down.
For assay [15], the target named is Fibroblast growth factor 10 (Homo sapiens) (UniProt O15520). Description: FGF10 binders on small-molecule microarrays, primary screen, biochemical, small-molecule microarray, 635 nm fluorescence (AID 1102). The conditions noted are these: FGF10 binding, fluorescence 635 nm, higher = more signal.
Chain of Fibroblast growth factor 10 (Homo sapiens) (O15520 whole entry, looked up): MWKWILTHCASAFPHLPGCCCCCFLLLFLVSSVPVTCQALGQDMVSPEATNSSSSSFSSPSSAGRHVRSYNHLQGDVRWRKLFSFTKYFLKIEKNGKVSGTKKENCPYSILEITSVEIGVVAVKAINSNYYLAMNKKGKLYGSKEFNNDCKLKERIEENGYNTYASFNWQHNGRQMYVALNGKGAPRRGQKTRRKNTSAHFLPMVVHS
The test system of assay [16] is glycogen synthase kinase-3 (GSK3A per assay name; protocol says GSK3B). The assay is described as follows: GSK3 binders on small-molecule microarrays, primary screen, biochemical, small-molecule microarray, 635 nm fluorescence, GSK3A (AID 1103). Note: the record names both GSK3A and GSK3B. The conditions noted are these: small-molecule microarray binding, fluorescence 635 nm; higher = more signal.
The target of assay [17] is Epidermal growth factor receptor (Homo sapiens) (UniProt P00533). Description: EGFR binders on small-molecule microarrays, primary screen, biochemical, small-molecule microarray, 635 nm fluorescence (AID 1104).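 Note: score merges 667 nm emission intensity with spot signal to noise over triplicate slides.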 The conditions noted are these: EGFR binding, higher = more signal.
Chain of Epidermal growth factor receptor (Homo sapiens) (P00533 whole entry, looked up): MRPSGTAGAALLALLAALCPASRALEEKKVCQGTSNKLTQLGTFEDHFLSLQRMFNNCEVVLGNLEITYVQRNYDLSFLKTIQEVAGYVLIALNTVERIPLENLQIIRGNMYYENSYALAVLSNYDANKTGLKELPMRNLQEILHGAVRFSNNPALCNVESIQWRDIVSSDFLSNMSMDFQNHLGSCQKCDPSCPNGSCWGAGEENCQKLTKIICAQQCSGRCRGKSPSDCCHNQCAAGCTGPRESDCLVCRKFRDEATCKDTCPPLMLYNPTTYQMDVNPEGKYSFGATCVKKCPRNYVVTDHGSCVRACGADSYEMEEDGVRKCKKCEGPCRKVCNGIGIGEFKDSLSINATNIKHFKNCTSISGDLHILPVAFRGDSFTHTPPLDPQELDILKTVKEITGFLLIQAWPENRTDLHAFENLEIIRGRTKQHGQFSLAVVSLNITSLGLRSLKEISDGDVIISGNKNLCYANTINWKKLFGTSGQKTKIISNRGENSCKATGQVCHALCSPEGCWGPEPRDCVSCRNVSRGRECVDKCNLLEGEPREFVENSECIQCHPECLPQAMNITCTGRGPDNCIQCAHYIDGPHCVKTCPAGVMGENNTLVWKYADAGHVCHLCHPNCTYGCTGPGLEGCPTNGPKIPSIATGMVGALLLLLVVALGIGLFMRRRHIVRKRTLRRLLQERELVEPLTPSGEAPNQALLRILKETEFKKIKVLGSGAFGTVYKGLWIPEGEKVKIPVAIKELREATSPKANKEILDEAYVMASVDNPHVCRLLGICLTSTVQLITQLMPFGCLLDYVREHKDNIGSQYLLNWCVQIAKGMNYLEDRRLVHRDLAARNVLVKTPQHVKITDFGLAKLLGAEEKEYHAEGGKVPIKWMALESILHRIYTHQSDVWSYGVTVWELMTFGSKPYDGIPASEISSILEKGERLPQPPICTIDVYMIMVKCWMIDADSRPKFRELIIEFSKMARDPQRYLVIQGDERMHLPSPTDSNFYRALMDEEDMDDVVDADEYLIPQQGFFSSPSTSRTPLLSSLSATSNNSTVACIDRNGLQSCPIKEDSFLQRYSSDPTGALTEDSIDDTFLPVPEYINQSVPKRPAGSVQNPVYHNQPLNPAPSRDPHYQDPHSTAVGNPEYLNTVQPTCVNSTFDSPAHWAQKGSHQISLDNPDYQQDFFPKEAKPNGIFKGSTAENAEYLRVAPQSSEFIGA
Assay [18] concerns the target Follistatin-related protein 3 (Homo sapiens) (UniProt O95633). The assay is described as follows: FSTL3 binders on small-molecule microarrays, primary screen, biochemical, small-molecule microarray, 635 nm fluorescence (AID 1105).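 Note: score merges emission near 667 nm and signal to noise per printed spot across three slides.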 The following applies: FSTL3 binding, higher = more signal.
For assay [19], the target named is Dickkopf-related protein 1 (Homo sapiens) (UniProt O94907). The assay is described as follows: DKK1 binders on small-molecule microarrays, primary screen, biochemical, small-molecule microarray, 635 nm fluorescence scan (AID 1106).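 Note: score merges emission near 667 nm with signal to noise over three replicate slides.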 The following applies: DKK1 binding, higher = more signal.
Chain of Dickkopf-related protein 1 (Homo sapiens) (O94907 whole entry, looked up): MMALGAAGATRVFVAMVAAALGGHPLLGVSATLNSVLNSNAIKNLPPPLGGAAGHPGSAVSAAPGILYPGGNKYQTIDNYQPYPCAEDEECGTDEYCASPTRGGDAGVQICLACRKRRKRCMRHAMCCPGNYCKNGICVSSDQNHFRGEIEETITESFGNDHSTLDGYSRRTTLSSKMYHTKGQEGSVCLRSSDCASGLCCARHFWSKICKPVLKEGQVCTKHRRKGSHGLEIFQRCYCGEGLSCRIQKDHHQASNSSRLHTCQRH
For assay [20], the system named is Inhibin beta A chain (activin A). The assay is described as follows: INHBA (activin A) binders on microarrays, primary screen, biochemical, small-molecule microarray, 635 nm fluorescence scan (AID 1107).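 Note: mouse activin A protein probed at 4.33 µg/mL on printed slides; score merges bound-protein fluorescence near 667 nm with spot signal-to-noise.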 The conditions noted are these: small-molecule microarray binding, higher = more signal.

Chain of Follistatin-related protein 3 (Homo sapiens) (O95633 whole entry, looked up): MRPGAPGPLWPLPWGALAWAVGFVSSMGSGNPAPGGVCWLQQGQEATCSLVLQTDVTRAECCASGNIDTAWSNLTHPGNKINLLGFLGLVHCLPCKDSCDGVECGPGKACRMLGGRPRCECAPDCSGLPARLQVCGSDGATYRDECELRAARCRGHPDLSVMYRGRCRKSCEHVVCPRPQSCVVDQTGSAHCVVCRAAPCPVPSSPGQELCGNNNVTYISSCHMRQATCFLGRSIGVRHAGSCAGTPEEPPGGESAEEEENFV

Consider `CCOC(=O)[C@H](CC(C)C)NC(=O)CCC1CC(OC(=O)NCc2cccc3ccccc23)CC2(CCCC(COC(=O)NCCOc3ccccc3)O2)O1` (stereo not given in full), for which the composite z-score was 1.54 in assay [1]; 1.13 in assay [5]; -0.177 in [7]; 0.317 in assay [8]; 0.859 in assay [9]; -0.171 in [10]. In addition, the composite z-score in assay [11] is 0.951; in [12], -0.246; in assay [13] it was -0.383; in [15], 0.658; in assay [16] it was 1.03; in assay [17], 0.557. The composite z-score in assay [18] turned out to be 0.887; in assay [19], 0.344; in [20] it was 0.184. Also, the z-score was -0.524 (inactive) in [2]; 0.269 (inactive) in [3]; 0.231 (inactive) in [4]; 0.0653 (inactive) in assay [6]; -1.87 (inactive) in assay [14].

Turning to `CC(CCN1CCc2nc(-c3ccccc3)c(-c3ccccc3)cc2C1)=NOC[C@@H](O)[C@H]1O[C@@H]2OC(C)(C)O[C@@H]2[C@H]1O`, the composite z-score is 1.53 in [1]; 1.78 in [5]; -0.342 in [7]; 0.449 in assay [8]; 0.41 in assay [9]; -0.0409 in [10]. For the same compound, the composite z-score in assay [11] was 0.525; in assay [12], -0.414; in assay [13] it was -0.395; in [15] it was 0.743; in [16] it was 0.587; in assay [17], 0.28. In addition, the composite z-score in assay [18] came to 0.583; in [19] it was 0.341; in [20] it was 0.376. Moreover, the z-score in assay [2] was -0.987 (inactive); in assay [3], -4.63 (inactive); in [4] it was -4.56 (inactive); in [6], 1.23 (inactive); in [14], 0.662 (inactive).

With `CCOC(=O)NN=C1C[C@@H](O)[C@@H](O)[C@@H]2[C@@H]3C(=O)N(Cc4ccccc4)C(=O)[C@@H]3CC[C@H]12`, the composite z-score in assay [1] was -0.278; in [5], -0.308; in [7], -0.138; in assay [8], 0.0448; in [9], -0.0518; in [10], -0.0387. Further, the composite z-score in [11] is 0.245; in [12], -0.259; in assay [13], -0.301; in assay [15] it was -0.0919; in assay [16] it was -0.435; in assay [17], 0.242. Also, the values for the composite z-score in [18], in assay [19] and in assay [20] were 0.0487, 0.615 and -0.0924, respectively. The z-score in assay [2] is -0.907 (inactive); in assay [3], -0.524 (inactive); in [4] it was -1.33 (inactive); in assay [6], -0.127 (inactive); in assay [14], -1.14 (inactive).

For `CCOC(=O)[C@H](CC(C)C)NC(=O)CCC1CC(OC(=O)NCc2cccc3ccccc23)CC2(CCCC(COC(=O)NCc3ccncc3)O2)O1` (stereo not given in full), the composite z-score is 1.56 in assay [1]; 1.58 in [5]; -0.166 in assay [7]; 0.433 in [8]; 0.789 in assay [9]; 0.157 in assay [10]. The composite z-score is 0.741 in assay [11]; -0.131 in assay [12]; -0.377 in assay [13]; 1.2 in [15]; 1.06 in assay [16]; 0.363 in assay [17]. Besides, the values for the composite z-score in assay [18], in assay [19] and in assay [20] were 0.887, 0.559 and -0.177, respectively. Moreover, the z-score in [2] is 0.649 (inactive); in assay [3], 0.462 (inactive); in [4] it was 0.678 (inactive); in [6], 0.409 (inactive); in assay [14], -0.00923 (inactive).

Turning to `CO[C@@H]1COC(=O)CC=C[C@@H](C)[C@H](OC)COC(=O)[C@@H](C)COC(=O)CC=C[C@H]1C`, the composite z-score in [1] is 0.263; in [5], -0.915; in assay [7], -0.317; in [8], 0.496; in [9], -0.81; in assay [10], -0.616. The composite z-score was 0.474 in assay [11]; -0.803 in [12]; -1.29 in assay [13]; -0.55 in [15]; 0.0478 in [16]; 0.354 in assay [17]. Also, the composite z-score in assay [18] is 0.734; in assay [19], 1.37; in assay [20] it was 1.85. The z-score in assay [2] is 0.659 (inactive); in assay [3], -0.155 (inactive); in [4], 1.2 (inactive); in [6], 0.421 (inactive); in assay [14] it was 0.166 (inactive).
